Bioassay records from PubChem BioAssay.
In the library only some 4.1% were active in any assay of this set; here they are far more common.
hcDAF12 agonist – H. contortus DAF-12 activation, primary screen. HEK293 hcDAF-12 lit1-tk-luc reporter, luminescence; 0% DMSO, 100% Δ7-dafachronic acid. activation, % at 6.8 µM. actives 1.4% (n = 370,000). AID 652067;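 active means activation above the mean of all tested compounds plus 3 SD, cut at about 5.5% in these data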;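 further: 100% = response to 3 µM Δ7-dafachronic acid high control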
DAX1 inh-1 – NR0B1 (DAX1) inhibition; P51843; HEK293 Gal4-DAX1 luciferase reporter, luminescence; inhibition, % at 6.75 µM; actives 0.99% (n = 340,000);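 active means inhibition above the mean over all tested compounds plus 3 SD, cut at about 4.2% in these data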;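 further: 0% = DAX1-transfected cells with DMSO and 100% = empty-vector control cells with DMSO; inhibition shows as a rise in luminescence from relieved DAX1 repression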
hgDAF12 agonist – hgDAF-12 agonism, primary luciferase screen; HEK293 GAL4-hgDAF12 UAS-luciferase reporter, agonist luminescence; normalized to butyrate control; activation, % at 6.8 µM; actives 1.8% (n = 370,000);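 active means activation above a cutoff set at the mean of all screened compounds plus 3 SD, cut at about 10% in these data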;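 further: 0% = DMSO wells and 100% = sodium butyrate wells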
ssDAF12 agonist – activators of S. stercoralis DAF-12 nuclear receptor; actives 1% (n = 370,000); activation, % at 6.8 µM; HEK293 ssDAF-12/GRIP1 lit1-tk-luc reporter, luminescence; % of 3 µM dafachronic acid response;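 active means activation above the mean over all tested compounds plus 3 SD, cut at about 0.9% in these data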;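 further: 0% = DMSO-only wells and 100% = 3 µM delta7-dafachronic acid wells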
DAX1 inh-2 – blocks DAX1 repression of SF-1 activated StAR promoter; HEK293T StAR-luciferase reporter, SF-1/DAX-1 repression relief; inhibition, % at 6.8 µM; actives 1.1% (n = 370,000); AID 652010;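 active means inhibition above the mean over all tested compounds plus 3 SD, cut at about 3.6% in these data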;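 further: 0% = DAX-1 cells with DMSO and 100% = cells lacking DAX-1 with DMSO; higher inhibition means more luminescence from relief of DAX-1 repression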
DAX1 inh confirm – confirmation of human DAX1 (NR0B1) inhibitors | shares compounds with DAX1 inh-2 | HEK293T StAR-promoter luciferase reporter, SF-1/DAX-1 repression | actives 87% (n = 2,400) | AID 652134 | inhibition, % at 6.8 µM;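 active means inhibition above the average of every tested compound plus 3 SD, cut at about 3.8% in these data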;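 further: 0% = DAX-1 cells with DMSO and 100% = no DAX-1 control cells with DMSO; active compounds raise luminescence by relieving repression of the StAR reporter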
SF1 AF2mut Luc – nonselective inhibitor or artifact in SF-1 mutant DAX1 counter-screen; shares compounds with DAX1 inh-2; HEK293 StAR-luciferase, SF-1 AF2 mutant, luminescence; inhibition, % at 6.8 µM; actives 78% (n = 2,400); AID 652136;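 active means inhibition above the mean of all tested compounds plus 3 SD, cut at about 3% in these data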;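 further: 0% = DAX-1 transfected cells with DMSO and 100% = cells without DAX-1 with DMSO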
LXR ag – LXR-beta agonism as hcDAF-12 counter-screen | shares compounds with hcDAF12 agonist | HEK293 Gal4-LXR tk-luc reporter, luminescence, 24 h; normalized: DMSO 0%, positive control 100% | activation, % at 6.8 µM | 3,400 tested, under 10 active | AID 743027;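 active means mean percent activation of the reporter above a cutoff set as the average over tested compounds plus their standard deviation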
Target sequence (P55055 whole entry, looked up, the tested form may be a part): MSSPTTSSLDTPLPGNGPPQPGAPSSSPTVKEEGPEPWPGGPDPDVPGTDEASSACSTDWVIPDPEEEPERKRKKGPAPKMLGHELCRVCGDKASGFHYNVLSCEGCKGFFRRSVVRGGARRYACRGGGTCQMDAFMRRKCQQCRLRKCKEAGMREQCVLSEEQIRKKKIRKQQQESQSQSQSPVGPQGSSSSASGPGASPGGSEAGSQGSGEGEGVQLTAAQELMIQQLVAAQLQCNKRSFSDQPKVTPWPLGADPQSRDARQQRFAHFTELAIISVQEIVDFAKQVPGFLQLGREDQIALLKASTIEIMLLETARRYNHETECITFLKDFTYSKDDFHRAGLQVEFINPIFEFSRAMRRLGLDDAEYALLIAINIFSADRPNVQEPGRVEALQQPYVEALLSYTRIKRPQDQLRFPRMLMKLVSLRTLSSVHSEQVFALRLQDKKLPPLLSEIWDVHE
hcDAF12 ag – confirmation of H. contortus DAF-12 agonists | actives 61% (n = 3,400) | HEK293 hcDAF-12 lit1-tk-luc reporter, luminescence; % of Δ7-dafachronic acid response | shares compounds with hcDAF12 agonist | activation, % at 6.8 µM;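 active means mean activation across triplicate tests above the threshold derived from the earlier primary screen, cut at about 5.5% in these data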;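 further: 0% = DMSO only wells and 100% = 3 µM Δ7-dafachronic acid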
hgDAF12 ag – confirmation of H. glycines DAF-12 agonists; shares compounds with hgDAF12 agonist; HEK293 GAL4-hgDAF12 luciferase reporter, agonist mode; percent of butyrate response; activation, % at 6.8 µM; actives 80% (n = 3,300);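 active means mean activation over triplicate wells above the hit cutoff derived from the earlier primary screen, cut at about 11% in these data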;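 further: 0% = DMSO low control and 100% = 2 mM sodium butyrate high control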
LXR ag 2 – LXR-beta agonism as DAF-12 counter-screen; shares compounds with hgDAF12 agonist; HEK293 Gal4-LXR luciferase reporter, 24 h; activation, % at 6.8 µM; 3,300 tested, under 10 active; AID 743051;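 active means mean activation of the triplicate above a set limit carried over from the primary screen, none filed active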
The depositor's hits bear a star; . = no result shown.

SMILES	hcDAF12 agonist	DAX1 inh-1	hgDAF12 agonist	ssDAF12 agonist	DAX1 inh-2	DAX1 inh confirm	SF1 AF2mut Luc	hgDAF12 ag	LXR ag 2	others
Cc1ccc(Cc2nc3ccccc3n2C(CCc2ccccc2)c2nc3ccccc3[nH]2)cc1 (stereo not drawn)	0	.	2	-1	3	.	.	.	.
COC(=O)c1sc2nc3c(cc2c1N)CCCC3	6.5*	3	25*	0	5.1*	13*	6.8*	18*	1
CN1[C@H](Cc2ccccc2)COc2cccc(N3CCCC3)c2S1(=O)=O	-3	.	2	-1	0	.	.	.	.
Cc1ccc(NC(=O)N2CCc3ccccc3C2)cc1C	4	2	14*	-1	6.6*	8.6*	5.5*	13*	0
Oc1ccc(N=Nc2c(O)ccc3ccccc23)cc1	-1	-1	-3	-2	0	.	.	.	.
O=C(OCC(=O)N1CCCC1)c1ccccc1O	3	4	3	0	1	.	.	.	.
Cc1ccnc(NC(=O)c2oc3ccccc3c2C)c1	20*	0	22*	3.0*	11*	9.2*	3.7*	20*	1	LXR ag=2;hcDAF12 ag=15*
Clc1ccc(/C=C/c2nc3ccccc3[nH]2)cc1	7.7*	-3	14*	0	4.5*	11*	5.8*	13*	1	LXR ag=2;hcDAF12 ag=8.9*
COc1ccc(-c2csc(Nc3ccccc3)n2)cc1	5	2	21*	0	7.4*	13*	8.2*	20*	1
CC(C)NC(=O)C1C(c2ccccc2)=Nc2ccccc2N1C(=O)c1cc(Cl)cc(Cl)c1 (stereo not drawn)	0	.	0	0	0	.	.	.	.
Cc1ccn2c(Cc3ccccc3)c(-c3ccc(Br)cc3)nc2c1	1	2	17*	0	8.4*	5.3*	1	2	0
COc1cc(C(=O)NC2CCCCN(Cc3ccc(Cl)cc3)C2=O)cc(OC)c1OC (stereo not drawn)	-3	.	-3	-1	-1	.	.	.	.
COc1nc(C)ccc1-c1noc(-c2ccco2)n1	7.8*	0	15*	1	5.0*	12*	5.4*	15*	1	LXR ag=2;hcDAF12 ag=6.6*
Cc1ccc2nc(N(CCN3CCOCC3)C(=O)CCS(=O)(=O)c3ccccc3)sc2c1	0	4	14*	0	5.1*	6.8*	4.8*	11*	0
O=C(NC1=NCCS1)c1cccc(OC(F)F)c1	1	4.8*	16*	0	5.0*	14*	9.6*	14*	1
O=C(COc1cccnc1[N+](=O)[O-])N1CCC(Cc2ccccc2)CC1	-2	0	0	-1	1	.	.	.	.
COc1ccc(CN2C(=O)CCCC2(C)c2nnnn2-c2c(C)cccc2C)cc1OC (stereo not drawn)	-2	.	-1	-2	-1	.	.	.	.
O=C(NNC(=S)Nc1ccccc1Cl)c1ccccc1	3	3	14*	1	15*	12*	8.2*	18*	1
Cc1ccc2nc(NC(=O)c3ccc4ncsc4c3)sc2c1	4	0	15*	0	6.2*	11*	7.1*	13*	1
CC1(C(=O)NS(=O)(=O)C2CC2)CCCN(C(=O)c2ccccc2OC(F)(F)F)C1 (stereo not drawn)	-2	.	-1	-1	0	.	.	.	.
N/C(=N\OC(=O)/C=C/c1ccccc1Cl)c1ccncc1	6.8*	2	21*	0	9.2*	11*	6.3*	16*	1	LXR ag=1;hcDAF12 ag=4
CCc1nc2ccc(C(=O)NCC3CCCCC3)cn2c1N(CCC(C)C)CCN(C)C	-2	.	-1	-1	0	.	.	.	.
O=S1(=O)c2c(NCc3ccco3)cccc2Oc2ccccc2CN1Cc1cn(Cc2ccc(F)cc2)nn1	-2	.	-2	-2	0	.	.	.	.
CCOC(=O)c1ccc(N/C=C/C(=O)c2ccco2)cc1	3	2	15*	0	4.7*	12*	7.1*	17*	1
Oc1cccc(C2c3[nH]c4ccccc4c3CCN2Cc2ccc3c(c2)CCO3)c1 (stereo not drawn)	5	0	-3	-1	2	.	.	.	.
SMILES	hcDAF12 agonist	DAX1 inh-1	hgDAF12 agonist	ssDAF12 agonist	DAX1 inh-2	DAX1 inh confirm	SF1 AF2mut Luc	hgDAF12 ag	LXR ag 2	others
Cc1cc(C(=O)Nc2nc(C)c(C(=O)N(C)C)s2)ccc1[N+](=O)[O-]	3	1	14*	0	4.6*	13*	5.4*	11*	1
Cc1nc2sc(-c3ccccc3)cc2c(=O)[nH]1	7.4*	-2	21*	1	6.1*	12*	6.7*	12*	1	LXR ag=1;hcDAF12 ag=5.8*
CCOc1ccc(/C=N/Nc2ccccn2)cc1OC	2	2	16*	0	6.7*	8.3*	4.4*	13*	0
CC1Cc2ccccc2N1C(=O)/C=C/c1cccc(F)c1 (stereo not drawn)	5	3	16*	1	6.1*	7.6*	6.9*	16*	1
CCCCOc1ccc(-c2cnc3ccccc3n2)cc1	9.0*	1	23*	0	6.8*	14*	3.5*	13*	1	LXR ag=2;hcDAF12 ag=6.4*
COc1cccc(-c2cc(C(=O)NC3CCCC3)no2)c1	5	2	20*	0	5.0*	9.9*	5.3*	16*	1
Cc1ccc(NC(=O)Nc2ccc(F)cc2)nc1	0	0	6	0	1	.	.	.	.
O=C(NCCc1ccc(F)cc1)c1cccc(NC(=O)c2ccccc2)c1	-2	-1	-3	-1	0	.	.	.	.
O=C(O)c1cccc(S(=O)(=O)NCC(=O)N2CCN(c3ccccn3)CC2)c1	1	.	3	-1	0	.	.	.	.
c1ccc2oc(NC3=NCN(C4CCCCC4)CN3)nc2c1	-1	.	2	-1	0	.	.	.	.
O=C(O)Cn1c(O)c(C2=c3ccccc3=NC2=O)sc1=O	5	0	2	0	0	.	.	.	.
